Reference: PubChem BioAssay (Tox21)
Inconclusive results are not listed. Activity calls are given as the source filed them. Unless noted, calls follow the shape of the dose curve; as a rule, active = well fitted curve in the direction sought with a large enough effect in the repeat runs; inconclusive = weak or mixed curves; inactive = no such curve, though single readings can be large; an effect the other way counts as inactive or inconclusive.

Columns and labels:
[1] = qHTS assay for small molecule agonists of the p53 signaling pathway (AID 651631; calls by dose curve; also: nearly all actives have a fitted effect of over 15% in size)
How it was run: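 Testing took place in human colorectal HCT-116 cells with stable p53RE-driven beta-lactamase. After 16 h of compound exposure at 37 °C, a FRET substrate was added and fluorescence recorded 2 h later.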

[2] = qHTS assay for small molecules that induce genotoxicity in human embryonic kidney cells expressing luciferase-tagged ATAD5 (AID 651632); also: nearly all actives have a fitted effect of over 15% in size; also: potency is read from the fitted curve at half-maximal effect
How it was run: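 Cells were seeded at 2,000 per well, dosed with compound, and incubated 16 hr at 37C in 5% CO2. Luciferase activity was then quantified after a 30 min room-temperature incubation with Amplite.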

[3] = qHTS assay for small molecule agonists of the p53 signaling pathway - cell viability (AID 651633; calls by dose curve; also: series mostly up to about 83 µM; nearly all actives have a fitted effect of over 30% in size)
How it was run: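 Viability counter-read: CellTiter-Glo luminescence (30 min, room temperature) in the same p53RE-bla plates. These plates had been exposed to compounds for 16 h at 37 C.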

[4] = qHTS assay for small molecules that induce genotoxicity in human embryonic kidney cells expressing luciferase-tagged ATAD5 - cell viability (AID 651634; calls by dose curve; also: nearly all actives have a fitted effect of over 25% in size)
How it was run: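 Cells (HEK293T, luciferase-tagged ATAD5) are seeded at 2,000 per well, dosed with compound or DMSO vehicle, and incubated 15.5 hr at 37C and 5% CO2. CellTiter-Fluor is added for 30 min before fluorescence is measured.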

[5] = qHTS assay for small molecule disruptors of the mitochondrial membrane potential - cell viability (AID 720634; calls by dose curve;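 also: human HepG2 liver cancer cells; series mostly up to about 83 µM; nearly all actives have a fitted effect of over 20% in size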)
How it was run: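 Cytotoxicity was measured by ATP quantitation in HepG2 wells that had first been treated with compound for 1 hr and stained with m-MPI dye; CellTiter-Glo incubation was 30 min at room temperature.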

[6] = qHTS assay to test for compound auto fluorescence at 590 nm (red) in HepG2 cells (AID 720674)
How it was run: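 1 hr compound incubation on HepG2 cells, 37 C, 5% CO2; plate read ex 540 nm / em 590 nm; intensities reported as Rose Bengal sodium equivalents.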

[7] = qHTS assay to test for compound auto fluorescence at 535 nm (green) in HepG2 cells (AID 720675)
[8] = qHTS assay to test for compound auto fluorescence at 590 nm (red) in HEK293 cells (AID 720679)
How it was run: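 Plates of HEK293 cells (10% dialyzed FBS) are treated with 23 nL compound or DMSO vehicle after a 4-5 hr attachment period, incubated overnight at 37C, and read for red fluorescence at 540/590nm.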

[9] = qHTS assay to test for compound auto fluorescence at 535 nm (green) in HEK293 cells (AID 720680)
[10] = qHTS assay to test for compound auto fluorescence at 460 nm (blue) in HEK293 cell free culture (AID 720681)
How it was run: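 Blue fluorescence (Ex 405/Em 460 nm, triamterene-equivalent) was read immediately after pin transfer of compound or DMSO into medium (DMEM, 10% FBS) without cells.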

[11] = qHTS assay to test for compound auto fluorescence at 535 nm (green) in HEK293 cell free culture (AID 720682)
How it was run: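 DMEM + 10% FBS, cell-free; cpd or DMSO pinned in; Ex485/Em535 read; output as fluorescein-equivalent signal.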

[12] = qHTS assay to test for compound auto fluorescence at 590 nm (red) in HepG2 cell free culture (AID 720684)
How it was run: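 No cells present: MEM + 10% FBS only. Compound pinned in, red label read (540/590 nm). Activity = fluorescence equivalent to Rose Bengal sodium.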

[13] = qHTS assay to test for compound auto fluorescence at 460 nm (blue) in HepG2 cell free culture (AID 720685)
How it was run: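 Cell-free plates of MEM plus 10% FBS received 23 nL compound or DMSO vehicle; blue-channel (405/460 nm) intensity scored against triamterene as reference fluorophore.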

[14] = qHTS assay to test for compound auto fluorescence at 535 nm (green) in HepG2 cell free culture (AID 720686)
[15] = qHTS assay to test for compound auto fluorescence at 460 nm (blue) in HepG2 cells (AID 720687)
How it was run: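 Blue-channel autofluorescence (Ex/Em 405/460 nm, triamterene-equivalent) was measured after 1 hr compound exposure at 37 C, 5% CO2. Cells were HepG2, plated overnight at 37 C in MEM plus 10% FBS.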

[16] = qHTS assay for small molecule disruptors of the mitochondrial membrane potential (AID 720635); also: potency is read from the fitted curve at half-maximal effect
How it was run: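 Mitochondrial membrane potential tracked with Mito-MPS dye, red aggregates (ex 540/em 590 nm) against green monomers (ex 490/em 535 nm). Compound treatment 1 hr at 37C, dye 30 min in HepG2.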

[17] = qHTS assay to test for compound auto fluorescence at 460 nm (blue) in HEK293 cells (AID 720678)
How it was run: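 After cell attachment (4-5 hr, 37C), compounds were pinned onto HEK293 monolayers in 10% dialyzed FBS medium. The blue channel (405/460 nm) was read following overnight culture. Equivalency was calculated against triamterene.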

[18] = qHTS assay to test for compound auto fluorescence at 590 nm (red) in HEK293 cell free culture (AID 720683)
How it was run: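 Red-channel autofluorescence of compounds in culture medium (DMEM, 10% FBS), no cells, measured at 540/590 nm. Rose Bengal sodium is the reference fluorophore for equivalence.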

[19] = molecular target: Glucocorticoid receptor (Homo sapiens) (UniProt P04150); test: qHTS assay to identify small molecule agonists of the glucocorticoid receptor (GR) signaling pathway (AID 720691; active = well fitted activation curve with a large enough effect in the signal ratio in the repeat runs, not every such curve was filed as active; the % refers to the signal ratio)
Glucocorticoid receptor (Homo sapiens), sequence (P04150 whole entry, looked up): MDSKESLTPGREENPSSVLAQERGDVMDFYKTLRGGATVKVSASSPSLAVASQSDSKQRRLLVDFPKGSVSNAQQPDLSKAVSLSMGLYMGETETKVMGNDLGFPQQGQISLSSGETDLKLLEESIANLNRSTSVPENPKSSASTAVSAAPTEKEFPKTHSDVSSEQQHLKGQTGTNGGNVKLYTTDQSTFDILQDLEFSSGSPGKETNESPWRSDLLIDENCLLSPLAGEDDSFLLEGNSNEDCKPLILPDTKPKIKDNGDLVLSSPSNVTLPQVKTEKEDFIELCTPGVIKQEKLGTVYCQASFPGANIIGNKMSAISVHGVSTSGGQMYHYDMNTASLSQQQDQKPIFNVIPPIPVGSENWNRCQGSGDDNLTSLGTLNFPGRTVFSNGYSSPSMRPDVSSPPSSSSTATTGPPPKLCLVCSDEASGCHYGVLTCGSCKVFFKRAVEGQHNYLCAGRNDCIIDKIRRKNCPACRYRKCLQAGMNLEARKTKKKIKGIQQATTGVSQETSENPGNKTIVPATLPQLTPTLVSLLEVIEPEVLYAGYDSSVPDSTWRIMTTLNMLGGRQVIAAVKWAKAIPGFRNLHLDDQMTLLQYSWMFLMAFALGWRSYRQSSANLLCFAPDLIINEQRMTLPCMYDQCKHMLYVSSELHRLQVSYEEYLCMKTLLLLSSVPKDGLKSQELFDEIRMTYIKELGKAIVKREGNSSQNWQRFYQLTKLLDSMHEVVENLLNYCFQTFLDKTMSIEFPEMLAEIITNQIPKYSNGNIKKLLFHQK
How it was run: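 Steps: seed GR-bla HeLa cells, incubate 4 h at 37 C/5% CO2; pin-transfer DMSO-dissolved compounds; incubate 18 h at 37 C; add LiveBLAzer B/G FRET substrate; after 2 h at room temperature, measure fluorescence.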

[20] = molecular target: Glucocorticoid receptor (Homo sapiens) (UniProt P04150); test: qHTS assay to identify small molecule antagonists of the glucocorticoid receptor (GR) signaling pathway (AID 720692; active = well fitted inhibition curve with a large enough effect in the signal ratio in the repeat runs, not every such curve was filed as active; the % refers to the signal ratio)
How it was run: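 Antagonism was scored as loss of dexamethasone-driven (5 nM final) reporter signal in HeLa cells bearing a glucocorticoid response element–beta-lactamase construct, after 18 h compound exposure at 37 C and 2 h FRET substrate loading.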
% is scaled to controls: 0 for no effect and ±100 for the full control effect.

C=C(C)C(=O)OCCCCCCCCCCOC(=O)C(=C)C
inactive: Potency [1] | Potency [2] | Potency [3] | Potency [4] | Potency [5] | outcome [6] | outcome [7] | outcome [8] | outcome [9] | Potency [10] | outcome [11] | outcome [12] | outcome [13] | outcome [14] | outcome [15]

CC(C)(C)N
inactive: Potency [1] | Potency [2] | Potency [3] | Potency [4] | Potency [16] | outcome [6] | outcome [7] | Potency [17] | outcome [8] | outcome [9] | Potency [10] | outcome [11] | outcome [18] | outcome [12] | outcome [13] | outcome [14] | outcome [15] | Potency [19] | Potency [20]

CCC(=O)O[C@@H]1C[C@H]2CC[C@]1(C)C2(C)C
inactive: Potency [1] | Potency [2] | Potency [3] | Potency [4] | Potency [16] | outcome [6] | outcome [7] | outcome [8] | outcome [9] | outcome [11] | outcome [12] | outcome [13] | outcome [14] | Potency [19] | Potency [20]

COc1cccc([C@H](O)C2CCN(CCc3ccc(F)cc3)CC2)c1OC
inactive: Potency [1] | Potency [2] | Potency [3] | Potency [4] | outcome [6] | Potency [17] | outcome [8] | outcome [9] | Potency [10] | outcome [11] | outcome [18] | outcome [12] | outcome [13] | outcome [14] | outcome [15] | Potency [19]

CCc1ccc2c(c1)C(=O)c1ccccc1C2=O
inactive: Potency [1] | Potency [3] | Potency [4] | outcome [6] | outcome [7] | Potency [17] | outcome [8] | outcome [9] | Potency [10] | outcome [11] | outcome [18] | outcome [12] | outcome [14] | outcome [15]
active: Potency [2] 12.2 µM | Potency [16] 13.7 µM

CC(C)(C)NCC(O)COc1ccc(NC(=O)NC2CCCCC2)cc1 (configuration not stated)
inactive: Potency [1] | Potency [2] | Potency [3] | Potency [4] | outcome [6] | outcome [7] | outcome [8] | outcome [9] | outcome [11] | outcome [18] | outcome [12] | outcome [13] | outcome [14] | outcome [15] | Potency [19] | Potency [20]

CC(C)=CCCC(C)C=O (configuration not stated)
inactive: Potency [1] | Potency [2] | Potency [3] | Potency [4] | Potency [5] | outcome [6] | outcome [7] | outcome [8] | outcome [9] | Potency [10] | outcome [11] | outcome [12] | outcome [13] | outcome [14] | outcome [15]

CCc1c(C)[nH]c2c1C(=O)C(CN1CCOCC1)CC2 (configuration not stated)
inactive: Potency [1] | Potency [2] | Potency [3] | Potency [4] | Potency [16] | fluorescence, relative to Rose Bengal [6] 0.262% [at 18.6 µM] | fluorescence, % of fluorescein control [7] 0.0551% [at 18.6 µM] | fluorescence, % of triamterene [17] 0.0227% [at 18.6 µM] | fluorescence, % of fluorescent control [8] 0.192% [at 18.6 µM] | fluorescence, % of fluorescein [9] 0.152% [at 18.6 µM] | activity change [11] 0.141% [at 18.6 µM] | fluorescence, % of fluorescent control [18] 0.113% [at 18.6 µM] | fluorescence, % of Rose Bengal [12] -0.199% [at 18.6 µM] | fluorescence, % of fluorescent control [13] -0.0691% [at 18.6 µM] | fluorescence, % of fluorescein control [14] 0.0022% [at 18.6 µM]
